Many of the other results were omitted from the sample, so hits are more common in it than they were.
HIV RNase H inh-1 = inhibitors of HIV-1 reverse transcriptase RNase H. P04585. RT-RNase H RNA/DNA duplex cleavage, fluorescence. inhibition, % at 10 µM. 65,000 compounds, 1.9% hits. AID 565; in the data active means inhibition above about 50%
HIV RNase H inh-2 = confirmation of HIV-1 reverse transcriptase RNase H inhibitors | shares compounds with HIV RNase H inh-1 | Recombinant RT RNase H, fluorescent RNA/DNA duplex cleavage | inhibition, % at 10 µM | 1,000 compounds, 39% hits; in the data active means inhibition above about 48%; inconclusive means no clear call, values can overlap the other calls
* marks the source's active call; other numbers are inactive results; ? = inconclusive.

SMILES	HIV RNase H inh-1	others
C(=N\n1cnnc1)/c1ccc2ncccc2c1	-14.3
CCn1c(Cc2ccccc2)nnc1SCC(=O)Nc1nc(C)c(C)s1	64.4*	HIV RNase H inh-2=11.9
O=C(O)CCCCCCC1C(=O)NC(=O)N1CCC(O)C1CCCCC1 (stereo not given)	-2.3
COC(=O)C(c1cc(OC)c(O)c(OC)c1)(N1CCNC(C)C1)C(F)(F)F (stereo not given)	-9.7
Cc1nn(C(C)C(=O)O)c2ccccc12 (stereo not given)	0.4
c1ccc2[nH]c(NCCCN3CCOCC3)nc2c1	-4.0
CC1CC(C)CN(C(=O)CSc2nnc(-c3ccc(Cl)s3)o2)C1 (stereo not given)	14.8
C=CCSc1nc2c(c(=O)[nH]c(=O)n2C)n1CC	69.2*	HIV RNase H inh-2=75.2*
COc1ccc(-c2nn3cnnc3s2)cc1OC	-9.4
Cc1cc2nsnc2c(S(=O)(=O)NCC(=O)O)c1C	-2.2
CCSc1nc(C)cc(Oc2ccc(=O)n(C)n2)n1	-15.2
CCOC(=O)c1ccc(NS(=O)(=O)c2cccc3nsnc23)cc1	-8.8
CC(C)OC(=O)c1nn2c(C(F)(F)F)cc(-c3ccc(Br)o3)nc2c1Br	66.5*	HIV RNase H inh-2=-7.1
O=C(O)C1C2C=CC(O2)C1C(=O)Nc1ccc(S(=O)(=O)Nc2ccccc2)cc1 (stereo not given)	58.0*	HIV RNase H inh-2=15.5
CCOc1ccccc1C1C(C(=O)Nc2ccccc2OC)=C(C)Nc2nnnn21 (stereo not given)	-14.9
CCCCCOc1ccc(C2C(C(C)=O)=C(C)Nc3ncnn32)cc1OC (stereo not given)	64.2*	HIV RNase H inh-2=-10.0
Cc1cc2nn(-c3cccc4ccccc34)nc2cc1N	66.6*	HIV RNase H inh-2=22.1
CCOC(=O)N1CCC(NC2CCCCCCC2)CC1	-3.5
Cc1cc2ccccc2c(=O)n1CC(=O)N(C)c1ccc(F)cc1	-16.4
CSc1ccc(C2Nc3ccccc3-c3cc(C)nn32)cc1 (stereo not given)	70.9*	HIV RNase H inh-2=-6.3
O=C1c2ccccc2C(Nc2ccc3c(c2)OCCO3)N1Cc1ccccc1 (stereo not given)	-14.3
COc1ccc(CCNS(=O)(=O)c2cccc(C(=O)O)c2)cc1OC	-8.9
CC(C)CC(=O)N1CCN(C(=O)CCC2CCCC2)CC1	5.0
COc1cc(SC)ccc1C(=O)Nc1ccc2c(c1)CCN2S(C)(=O)=O	-6.0
O=C(CN1CCOCC1)N1CCN(C(=O)CN2CCOCC2)CC1	-7.1
SMILES	HIV RNase H inh-1	others
CC(C)Cn1c2c(c(O)c(C(=O)Nc3nccs3)c1=O)CCCC2	34.5
Cc1noc2nc(-c3cccs3)cc(-c3nnc4n3CCCCC4)c12	-4.0
CC(C)Cn1c2c(c(O)c(C(=O)Nc3ccc(F)cc3)c1=O)CCCC2	6.6
COc1ccc(Nc2nc3c(c(=O)n(C)c(=O)n3C)n2CCO)cc1	-17.0
O=C(c1ccc(=O)oc1)N1CCOCC1	1.8
COCCNc1cc(C)nc2c3c(C)cc(C)nc3nn12	-8.6
Cn1ccnc1P(=S)(c1nccn1C)c1nccn1C	-6.4
O=C(CN1C(=O)CCS(=O)(=O)c2ccccc21)Nc1cccc(F)c1	-1.0
N#Cc1c(N)sc(=S)c2c1CCCCC2	57.9*	HIV RNase H inh-2=9.1
CCOC(=O)c1c(NC(=O)c2nn(CC)cc2Br)sc(C)c1C	93.6*	HIV RNase H inh-2=1.3
O=C(CSc1nnc2sc3ccccc3n12)NCc1ccc2c(c1)OCO2	-7.8
CCc1nnc(NC(=O)CN2C(=O)c3ccccc3C2=O)s1	3.8
COc1ccc(S(=O)(=O)N(C)CC(=O)NCc2cccnc2)cc1	-0.2
c1ccc(-c2nn3c(-c4ccco4)nnc3s2)nc1	-2.8
CCCc1nnc(SCc2ccc(OC)cc2)n1N	-21.7
COc1ccc(S(=O)(=O)N2CCOCC2)c(Cl)c1Cl	-14.8
c1coc(-c2nc3c4c5c(sc4ncn3n2)CCCC5)c1	3.9
N#CC1=C(N)SC(N)=C(C#N)C1CCC1CCCCC1	80.3*	HIV RNase H inh-2=?
C=CCOc1cccc(C2C(C(=O)c3ccc(C)o3)=C(O)C(=O)N2c2nccs2)c1 (stereo not given)	-16.7
CC1CCN(C(=O)Cn2cc3c(n2)CCCC3)CC1	2.5
COc1ccccc1-c1nnc(SCC(=O)N2CCOCC2)o1	-3.7
COc1ccc(Cl)cc1C(=O)Nc1nnn(C)n1	-1.5
CCOC(=O)N1CCN(c2cc3[nH]c(=S)[nH]c3cc2F)CC1	61.1*
Cc1ccc(N2C(=O)SC(N(CC(=O)O)c3cccc(C)c3)C2=O)cc1 (stereo not given)	11.1
CN1C(=O)c2oc3ccccc3c(=O)c2C1c1ccccn1 (stereo not given)	-6.3
SMILES	HIV RNase H inh-1	others
Nc1nc2n(n1)C(c1ccc(F)cc1)CC(c1ccc(F)cc1)N2 (stereo not given)	0.5
CCOc1cc(NC2CS(=O)(=O)CC2O)c(OCC)cc1NC(=O)c1ccccc1 (stereo not given)	-8.4
O=C(Nc1cccc2c1CCCC2)C1CCCN(S(=O)(=O)c2cccc3nonc23)C1 (stereo not given)	31.7
COc1ccc(OC)c(S(=O)(=O)N2CCC(C(=O)N3CCc4ccccc4C3)CC2)c1	-49.1
Cc1occc1-c1nnc(SCC(=O)NC(=O)NC(C)C)n1N	-17.9
CCOC(=O)C(NC=O)(NC(C)(C)C)C(=O)OCC	-11.8
Cc1csc(NC(=O)c2sc3nc(-c4cccs4)ccc3c2N)n1	46.9
CCN(CC)CCNC(=O)c1c(O)c2cc(OC)c(OC)cc2[nH]c1=O	-8.2
COc1ccc(OC)c(CCNC(=O)CS(=O)(=O)Cc2nc(-c3ccc(C)cc3)oc2C)c1	-15.6
Cc1nn(-c2ccccc2)c(C)c1C(=O)OCC(=O)c1c(N)n(CC(C)C)c(=O)n(C)c1=O	4.5
CC(NC(=O)C(CC(=O)OC(C)(C)C)NC(=O)OC(C)(C)C)C(N)=O (stereo not given)	0.2
O=C(C1CCCN1C(=O)c1cccs1)N1CCc2ccccc21 (stereo not given)	-6.7
Cc1cc(S(=O)(=O)NCCc2ccccc2)c(C)s1	-34.5
CCOC(=O)Nc1ccc2c(c1)N(C(=O)N(CC)CC)c1ccccc1CC2	-5.0
Cc1cc(C)c(S(=O)(=O)NCc2cn3c(C)csc3n2)cc1C	-15.7
COc1cc(C2C3CN(C)CC=C3C(C#N)=C(N)C2(C#N)C#N)ccc1OC(C)C (stereo not given)	1.3
COC(=O)c1sc2nc(-c3ccco3)ccc2c1N	79.2*	HIV RNase H inh-2=33.8
CCOC(=O)N1CCN(C(=O)CS(=O)(=O)c2cn(Cc3ccc(F)cc3)c3ccccc23)CC1	4.5
O=C(CSc1nnc(-c2ccc(F)cc2)o1)N1CCN(C(=O)c2ccco2)CC1	81.0*	HIV RNase H inh-2=31.7
COc1cc(OC)c(C2CC(=O)N3CN(C)CSC3=C2C#N)cc1OC (stereo not given)	76.0*	HIV RNase H inh-2=56.7*
CCn1c(SCC(=O)Nc2ccc(S(N)(=O)=O)cc2)nnc1-c1cccc(OC)c1	-13.8
Cc1cc(C)c(C#N)c(N2CCSCC2)n1	-33.2
COc1ccc(CC(=O)Nc2cc(C)c3c(=O)oc4ccccc4c3n2)cc1	8.3
Cn1ccnc1P(=S)(c1nccn1C)N1CCOCC1	87.1*	HIV RNase H inh-2=62.3*
CCc1nnc(NC(=O)CSc2nnc(CNc3ccc(Cl)cc3)o2)s1	-1.5

High-throughput results from PubChem BioAssay.
